# Experimental data as given in PubChem BioAssay (NCI).
# About 79,000 compounds went through this panel and 15% of them were active in at least one assay; those are over-represented in the sample as a whole. Unmarked numbers belong to inactive results. Calls of active or inactive are those of the source. Rule as the data show it: active = growth inhibition above about 70%; inactive = the rest.
# Legend:
# [1] = NCI Yeast Anticancer Drug Screen. Data for the rad52 strain (AID 147);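 also: 0% = growth of vehicle-treated control cultures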; settings: S. cerevisiae rad52 mutant growth inhibition, hits give high values
# Procedure, shortened: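 Genetically altered yeast (DNA damage repair defect) treated with compound; inhibition calculated relative to vehicle.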
# [2] = NCI Yeast Anticancer Drug Screen. Data for the wt1 strain (AID 149);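 also: 0% = growth of vehicle-treated wt1 cultures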; settings: S. cerevisiae wt1 strain (SPY 50644) growth inhibition, hits give high values
# Procedure, shortened: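 Compounds are added to wt1 yeast cultures. Growth is then measured. Inhibition is expressed relative to vehicle-treated controls.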
# [3] = NCI Yeast Anticancer Drug Screen. Data for the rad50EPP+ strain (AID 151);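 also: 0% = growth of vehicle-treated control cultures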; settings: S. cerevisiae rad50 mutant strain, hits give high values
# Procedure, shortened: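 Strain rad50EPP+; compound exposure; % growth inhibition vs vehicle.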
# [4] = NCI Yeast Anticancer Drug Screen. Data for the mgt1 strain (AID 153); settings: S. cerevisiae mgt1 mutant growth inhibition, hits give high values
# Procedure, shortened: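 Read-out: yeast growth inhibition vs vehicle control. Strain mgt1, drawn from a panel altered in DNA damage repair or cell cycle control.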
# [5] = NCI Yeast Anticancer Drug Screen. Data for the rad50 strain (AID 155);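 also: 0% = growth of vehicle-only cultures of the same strain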; settings: S. cerevisiae rad50 strain growth inhibition, hits give high values
# Procedure, shortened: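 Inhibition values express reduced yeast growth in compound-treated cultures relative to vehicle-treated controls.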
# [6] = NCI Yeast Anticancer Drug Screen. Data for the mec2-1 strain (AID 157); settings: S. cerevisiae mec2-1 strain, hits give high values
# Procedure, shortened: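 Cells of the genetically defined mec2-1 yeast strain are incubated with test compound. Inhibition of growth is calculated against vehicle-treated controls.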
# [7] = NCI Yeast Anticancer Drug Screen. Data for the rad14 strain (AID 159);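 also: 0% = growth of vehicle-treated control cultures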; settings: S. cerevisiae rad14 strain growth inhibition, hits give high values
# Procedure, shortened: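 A mutant yeast strain defective in DNA damage repair is treated with compound; inhibition of its growth is scored against untreated, vehicle-exposed cultures.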
# [8] = NCI Yeast Anticancer Drug Screen. Data for the sgs1 mgt1 strain (AID 161);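 also: 0% = growth of cultures given vehicle only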; settings: S. cerevisiae sgs1 mgt1 strain, hits give high values
# Procedure, shortened: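 Inhibition of yeast growth, normalised to vehicle-treated controls, is reported for a strain bearing genetic alterations in DNA damage repair.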
# [9] = NCI Yeast Anticancer Drug Screen. Data for the CLN2oe strain (AID 163);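 also: 0% = growth of vehicle-only control cultures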; settings: S. cerevisiae CLN2oe strain, hits give high values
# Procedure, shortened: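 Strain altered in cell-cycle control, incubated with compound; growth compared to solvent-treated controls.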
# [10] = NCI Yeast Anticancer Drug Screen. Data for the cln2 rad14 strain (AID 165);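 also: 0% = growth equal to vehicle treated cultures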; settings: S. cerevisiae cln2 rad14 strain, hits give high values
# Procedure, shortened: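 The screen exposed genetically defined yeast (cln2 rad14) to test compounds and scored growth inhibition relative to vehicle-treated controls.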
# [11] = NCI Yeast Anticancer Drug Screen. Data for the bub3 strain (AID 167); settings: S. cerevisiae bub3 mutant strain, hits give high values
# Procedure, shortened: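 Steps: expose the mutant yeast strain to compound; grow alongside vehicle-treated cultures; measure growth; express inhibition against the vehicle cultures.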
# [12] = NCI Yeast Anticancer Drug Screen. Data for the wt2 strain (AID 169);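 also: 0% = growth of vehicle-treated yeast cultures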; settings: S. cerevisiae wt2 strain growth inhibition, hits give high values
# Procedure, shortened: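 Steps: yeast strain treated with compound; growth recorded; inhibition calculated relative to cultures given vehicle alone.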
# [13] = NCI Yeast Anticancer Drug Screen. Data for the mlh1 strain (AID 171);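 also: 0% = growth of vehicle-treated control cultures of the same strain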; settings: S. cerevisiae mlh1 strain growth inhibition, hits give high values
# Procedure, shortened: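 Yeast screen: mutant strain plus compound, growth scored against vehicle control wells.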
# [14] = NCI Yeast Anticancer Drug Screen. Data for the sgs1 strain (AID 173);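 also: 0% = growth of vehicle-only control cultures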; settings: S. cerevisiae sgs1 mutant, hits give high values
# Procedure, shortened: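 Inhibition of yeast growth served as the measure. The mutant strain was treated with each compound, and growth was normalised to cultures receiving vehicle alone.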
# [15] = NCI Yeast Anticancer Drug Screen. Data for the mlh1 rad18 strain (AID 175); settings: S. cerevisiae mlh1 rad18 strain growth inhibition, hits give high values
# Procedure, shortened: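 Compound-treated yeast growth, normalised to vehicle controls. Strain bears defined DNA repair mutations.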
# [16] = NCI Yeast Anticancer Drug Screen. Data for the rad18 strain (AID 177); settings: S. cerevisiae rad18 mutant growth inhibition, hits give high values
# Procedure, shortened: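 Inhibition values reflect reduced yeast growth compared with vehicle-treated controls, using a strain engineered with a DNA damage repair defect.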
# [17] = at 5.0 µM (retest, dose inferred, filed as 0.5)
# [18] = at 50.0 µM (retest, dose inferred, filed as 5.0)
smiles,measurement,setting,value
Clc1cc(-c2ccccc2)nc2ccccc12,growth inhibition,[1]; at 1.2 µM,6%
same,growth inhibition,[1]; at 3.7 µM,-1%
same,growth inhibition,[1]; at 11.0 µM,0%
same,growth inhibition,[1]; at 33.0 µM,34%
same,growth inhibition,[1]; at 100.0 µM,75% (active)
same,growth inhibition,[2]; at 1.2 µM,-10%
same,growth inhibition,[2]; at 3.7 µM,-15%
same,growth inhibition,[2]; at 11.0 µM,-17%
same,growth inhibition,[2]; at 33.0 µM,24%
same,growth inhibition,[2]; at 100.0 µM,71% (active)
same,growth inhibition,[3]; at 1.2 µM,7%
same,growth inhibition,[3]; at 3.7 µM,27%
same,growth inhibition,[3]; at 11.0 µM,56%
same,growth inhibition,[3]; at 33.0 µM,77% (active)
same,growth inhibition,[3]; at 100.0 µM,90% (active)
same,growth inhibition,[4]; at 1.2 µM,13%
same,growth inhibition,[4]; at 3.7 µM,32%
same,growth inhibition,[4]; at 11.0 µM,36%
same,growth inhibition,[4]; at 33.0 µM,80% (active)
same,growth inhibition,[4]; at 100.0 µM,97% (active)
same,growth inhibition,[5]; at 1.2 µM,6%
same,growth inhibition,[5]; at 3.7 µM,10%
same,growth inhibition,[5]; [17],68%
same,growth inhibition,[5]; at 11.0 µM,2%
same,growth inhibition,[5]; at 33.0 µM,36%
same,growth inhibition,[5]; [18],90% (active)
same,growth inhibition,[5]; at 50.0 µM,75.3% (active)
same,growth inhibition,[5]; at 100.0 µM,81% (active)
same,growth inhibition,[6]; at 1.2 µM,-18%
same,growth inhibition,[6]; at 3.7 µM,-8%
same,growth inhibition,[6]; [17],77% (active)
same,growth inhibition,[6]; at 11.0 µM,-14%
same,growth inhibition,[6]; at 33.0 µM,33%
same,growth inhibition,[6]; [18],92% (active)
same,growth inhibition,[6]; at 50.0 µM,44.4%
same,growth inhibition,[6]; at 100.0 µM,86% (active)
same,growth inhibition,[7]; at 1.2 µM,1%
same,growth inhibition,[7]; at 3.7 µM,2%
same,growth inhibition,[7]; at 11.0 µM,1%
same,growth inhibition,[7]; at 33.0 µM,46%
same,growth inhibition,[7]; at 100.0 µM,91% (active)
same,growth inhibition,[8]; [17],-23%
same,growth inhibition,[8]; [18],88% (active)
same,growth inhibition,[9]; at 1.2 µM,5%
same,growth inhibition,[9]; at 3.7 µM,3%
same,growth inhibition,[9]; at 11.0 µM,-8%
same,growth inhibition,[9]; at 33.0 µM,28%
same,growth inhibition,[9]; at 100.0 µM,54%
same,growth inhibition,[10]; [17],40%
same,growth inhibition,[10]; [18],82% (active)
same,growth inhibition,[11]; at 1.2 µM,11%
same,growth inhibition,[11]; at 3.7 µM,23%
same,growth inhibition,[11]; [17],27%
same,growth inhibition,[11]; at 11.0 µM,34%
same,growth inhibition,[11]; at 33.0 µM,60%
same,growth inhibition,[11]; [18],93% (active)
same,growth inhibition,[11]; at 100.0 µM,93% (active)
same,growth inhibition,[12]; at 1.2 µM,-11%
same,growth inhibition,[12]; at 3.7 µM,-3%
same,growth inhibition,[12]; at 11.0 µM,0%
same,growth inhibition,[12]; at 33.0 µM,47%
same,growth inhibition,[12]; at 100.0 µM,86% (active)
same,growth inhibition,[13]; at 1.2 µM,20%
same,growth inhibition,[13]; at 3.7 µM,27%
same,growth inhibition,[13]; at 11.0 µM,24%
same,growth inhibition,[13]; at 33.0 µM,61%
same,growth inhibition,[13]; at 100.0 µM,95% (active)
same,growth inhibition,[14]; at 1.2 µM,-9%
same,growth inhibition,[14]; at 3.7 µM,-12%
same,growth inhibition,[14]; at 11.0 µM,-9%
same,growth inhibition,[14]; at 33.0 µM,42%
same,growth inhibition,[14]; at 100.0 µM,82% (active)
same,growth inhibition,[15]; [17],47%
same,growth inhibition,[15]; [18],87% (active)
same,growth inhibition,[15]; at 50.0 µM,31.4%
same,growth inhibition,[16]; at 1.2 µM,16%
same,growth inhibition,[16]; at 3.7 µM,9%
same,growth inhibition,[16]; at 11.0 µM,25%
same,growth inhibition,[16]; at 33.0 µM,59%
same,growth inhibition,[16]; at 100.0 µM,91% (active)
